Some test systems named below: DU-145 prostate; K-562 leukemia; MALME-3M melanoma; MDA-MB-231 breast; RXF 393 renal; SF-268 CNS; SF-295 CNS; SF-539 CNS; UACC-257 melanoma; M14 melanoma; HT29 colon; SNB-75 CNS; SNB-19 CNS; U251 CNS; PC-3 prostate; SK-MEL-5 melanoma; UACC-62 melanoma; LOX IMVI melanoma; SK-MEL-28 melanoma.
Holding throughout (assay): NCI-60 one-dose screen, 48 h (100 = growth as untreated, 0 = no growth, -100 = all killed)
What all share (conditions): 10 µM unless noted

Compounds without any hit were thinned out: in the full panel of roughly 83,000, 20% have a hit.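 Note: values are percent growth. 100 is the growth of untreated cells, values between 100 and 0 indicate rising inhibition; between -100 and 0 indicates cell death.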 A number with no mark means an inactive call. The source made the active and inactive calls. How the source made its calls: active means growth percent below 10; inactive means the rest.

Consider `COc1cc2c3c(cc4c5c(ccc4c3c1OC)OCO5)N(CCN(C)C)C2=O`, for which the growth with DU-145 prostate was 0.415% (active); in the assay on K-562 leukemia, 1.42% (active); in the assay on MALME-3M melanoma it was -79.8% (active); with MDA-MB-231 breast, -1.13% (active); with RXF 393 renal, -88.5% (active); in the assay with SF-268 CNS, 5.2% (active). In addition, the growth with SF-295 CNS is -16.8% (active); in the assay with SF-539 CNS it was -58.4% (active); in the assay with UACC-257 melanoma it was -32.9% (active); in the assay with M14 melanoma, -54.5% (active); in the assay on HT29 colon, -9.31% (active); in the assay with SNB-75 CNS, -75.5% (active). The growth with SNB-19 CNS is 1.56% (active); in the assay with U251 CNS it was -2.59% (active); in the assay on PC-3 prostate, 6.59% (active); in the assay on SK-MEL-5 melanoma it was -90.1% (active); with UACC-62 melanoma, -64% (active); in the assay on LOX IMVI melanoma, -82.6% (active). In the assay with SK-MEL-28 melanoma, the growth was -86.6% (active).
On to `CC(=O)c1cc(C(=O)N2c3ccccc3Sc3ccccc32)n2c1ccc1ccccc12`, for which the growth was 75% with DU-145 prostate; 23.6% in the assay on K-562 leukemia; 62% in the assay with MALME-3M melanoma; 97.4% with MDA-MB-231 breast; 66.9% in the assay with RXF 393 renal; 67.5% in the assay with SF-268 CNS. Further, the growth was 41% in the assay on SF-295 CNS; 69.1% with SF-539 CNS; 51.8% in the assay on UACC-257 melanoma; 40.8% with M14 melanoma; 30% with HT29 colon; 38.7% with SNB-75 CNS. Moreover, the growth was 57.8% with SNB-19 CNS; 48.6% with U251 CNS; 46.1% in the assay with PC-3 prostate; 44.1% in the assay on SK-MEL-5 melanoma; 33.9% in the assay on UACC-62 melanoma; 58.9% in the assay on LOX IMVI melanoma. The growth in the assay with SK-MEL-28 melanoma is 61.1%.
For `C1=CC(c2nn3c(-c4ccccc4)nnc3s2)=Cc2ccccc2O1`, the growth in the assay on DU-145 prostate is 84.8%; in the assay on K-562 leukemia it was 43.5%; in the assay on MALME-3M melanoma, 74.1%; in the assay with MDA-MB-231 breast, 78.3%; in the assay on RXF 393 renal, 22.7%; in the assay with SF-268 CNS, 77.8%. Also, the growth with SF-295 CNS was 97.9%; in the assay on SF-539 CNS, 71.7%; in the assay with UACC-257 melanoma, 67.8%; in the assay with M14 melanoma, 65%; in the assay with HT29 colon, 82.1%; in the assay with SNB-75 CNS it was 78.3%. For the same compound, the growth with SNB-19 CNS is 74.9%; in the assay on U251 CNS, 84.9%; with PC-3 prostate, 80.5%; with SK-MEL-5 melanoma it was 95.6%; with UACC-62 melanoma, 74%; in the assay on LOX IMVI melanoma it was -24.4% (active). For the same compound, in the assay with SK-MEL-28 melanoma, the growth is 30.6%.
`Cc1csc(/N=C(N)/N=C(\N)c2cccs2)n1`: the growth in the assay on DU-145 prostate was 110%; with K-562 leukemia it was 95.7%; in the assay with MALME-3M melanoma, 102%; in the assay on MDA-MB-231 breast, 99.5%; in the assay on RXF 393 renal it was 106%; in the assay on SF-268 CNS it was 103%. In addition, the growth was 113% in the assay on SF-295 CNS; 99.1% with SF-539 CNS; 104% in the assay on UACC-257 melanoma; 99.1% in the assay on M14 melanoma; 116% with HT29 colon; 94.3% with SNB-75 CNS. Besides, the growth in the assay on SNB-19 CNS is 103%; in the assay on U251 CNS it was 97%; in the assay on PC-3 prostate, 92.3%; with SK-MEL-5 melanoma, 99.5%; in the assay with UACC-62 melanoma, 94.7%; with LOX IMVI melanoma, 104%. Moreover, the growth in the assay with SK-MEL-28 melanoma is 117%.
With `CCCc1cc2cc(-n3nc(CC)c4c3CC(C)(C)CC4=O)cc(NC3CCC(O)CC3)c2c(=O)[nH]1` (stereo not given), the growth is 40.2% with DU-145 prostate; 10.9% in the assay on K-562 leukemia; 8.74% (active) with MALME-3M melanoma; 7.65% (active) in the assay on MDA-MB-231 breast; -15.8% (active) in the assay with RXF 393 renal; 49.3% in the assay on SF-268 CNS. Besides, the growth in the assay on SF-295 CNS is 28.5%; in the assay on SF-539 CNS, 4.55% (active); in the assay on UACC-257 melanoma, 29.1%; in the assay on M14 melanoma, 27.2%; with HT29 colon, 7.9% (active); in the assay with SNB-75 CNS it was -6.85% (active). For the same compound, the growth was 30.6% in the assay on SNB-19 CNS; 27.8% with U251 CNS; 32.8% in the assay on PC-3 prostate; 14.1% in the assay on SK-MEL-5 melanoma; 26.6% in the assay on UACC-62 melanoma; 23.7% in the assay on LOX IMVI melanoma. In addition, the growth in the assay with SK-MEL-28 melanoma was 40.8%.
Consider `CN1CCN(c2ccc(Nc3nc(NCCCNS(=O)(=O)c4ccc(Cl)cc4)c4sccc4n3)cc2)CC1`, for which the growth was 30.8% with DU-145 prostate; 12.5% in the assay with K-562 leukemia; -88.4% (active) in the assay on MALME-3M melanoma; 9.29% (active) in the assay on MDA-MB-231 breast; -76.7% (active) with RXF 393 renal; 5.08% (active) with SF-268 CNS. Further, the growth in the assay with SF-295 CNS was -68.5% (active); with SF-539 CNS, -85.3% (active); in the assay with UACC-257 melanoma, -80.2% (active); in the assay with M14 melanoma it was -60.4% (active); in the assay with HT29 colon, -69.7% (active); in the assay on SNB-75 CNS it was 19.8%. Further, the growth with SNB-19 CNS is 39.5%; in the assay on U251 CNS, -11.3% (active); with PC-3 prostate it was 51.5%; with SK-MEL-5 melanoma, -91.1% (active); in the assay with UACC-62 melanoma, -30.5% (active); in the assay on LOX IMVI melanoma it was -84.6% (active). Besides, the growth in the assay with SK-MEL-28 melanoma was -71.9% (active).
As for `N#Cc1cnc2ccc(-c3cnc4n[nH]nc4c3)cc2c1N1CCc2cc(F)c(Cl)cc21`, the growth with DU-145 prostate is 14.6%; with K-562 leukemia it was 28.1%; with MALME-3M melanoma it was 1.37% (active); with MDA-MB-231 breast it was 21.2%; with RXF 393 renal it was -22.2% (active); in the assay on SF-268 CNS, 16.7%. The growth in the assay on SF-295 CNS was 2.19% (active); with SF-539 CNS it was 2.37% (active); with UACC-257 melanoma, 23.9%; in the assay on M14 melanoma, 21.2%; with HT29 colon it was 28.1%; in the assay on SNB-75 CNS, -0.117% (active). The growth was 16.4% in the assay with SNB-19 CNS; 21.1% in the assay with U251 CNS; 20.4% with PC-3 prostate; -45% (active) in the assay on SK-MEL-5 melanoma; 2.13% (active) with UACC-62 melanoma; 10.1% in the assay with LOX IMVI melanoma. For the same compound, the growth in the assay with SK-MEL-28 melanoma is 13.4%.
As to `CN(C)c1ccc(/C=N/Nc2nc(N/N=C/c3ccc(N(C)C)cc3)nc(N3CCCCC3)n2)cc1`, the growth was 77.5% in the assay with DU-145 prostate; 3.08% (active) with K-562 leukemia; -67.3% (active) in the assay on MALME-3M melanoma; 68.6% in the assay with MDA-MB-231 breast; 93.3% in the assay with RXF 393 renal; 105% with SF-268 CNS. In addition, the growth is 107% in the assay with SF-295 CNS; -12.3% (active) with SF-539 CNS; 104% in the assay with UACC-257 melanoma; 72.8% with M14 melanoma; -4.67% (active) with HT29 colon; 101% in the assay on SNB-75 CNS. For the same compound, the growth with SNB-19 CNS is 86%; with U251 CNS it was 50%; with PC-3 prostate, 84.8%; in the assay with SK-MEL-5 melanoma, 86.7%; with LOX IMVI melanoma it was -73.3% (active).

The values are drawn from PubChem BioAssay (NCI).
